Reference: PubChem BioAssay (Tox21)
Results filed as inconclusive are left out. Entries that show only a call come without a potency. The source made the active and inactive calls. The call rests on the fitted dose curve; in most records, active means well fitted cell-killing curve with a large enough effect in the repeat runs; inconclusive means weak or mixed curves, or effect the other way; inactive means no such curve, though single readings can be large or run the other way.
Potency means the concentration at half of the fitted maximal effect.

Test: Caspase-3/7 induction in CHO-K1 cells by small molecules, qHTS cell viability counter screen (AID 1346979); further: nearly all actives have a fitted effect of over 35% in size
Details: CellTiter-Fluor fluorescence, 17 h; series mostly up to 92.4 µM
Source text: National Center for Advancing Translational Sciences [NCATS]
NIH Chemical Genomics Center [NCGC]
U.S. Environmental Protection Agency [EPA]
National Institutes of Environmental Health Sciences [NIEHS]
National Toxicology Program [NTP]
U.S. Food and Drug Administration [FDA]
Apoptosis is a process of programmed cell death and plays a central role in the development of multicellular organisms. It is a highly regulated process and induces cell death by activating caspases, which are the members of cysteine aspartic acid-specific protease (caspase) family. Caspases involved in apoptosis are classified by their mechanism of action as initiator caspases (caspase-2, -8, -9 and -10) and executioner caspases (caspase-3, -6, and -7). Inhibition of apoptosis results in number of cancers, autoimmune diseases, inflammatory diseases and viral infection. To identify small molecule compounds that induce apoptosis, a homogeneous, luminescent Caspase-Glo 3/7 assay was used. Wild type CHO-K1 cells were used to screen Tox21 libraries for identifying caspase-3/7 activity inducers. Also cytotoxicity of the compounds was tested in parallel by measuring the cell viability using CellTiter-Fluor assay system in the same wells.
Tox21 Assay Protocol Summary:
CHO-K1 cells were dispensed at 1,500 per well in 5uL of culture medium into white solid bottom 1536-well plates (Corning Life Sciences, Corning, NY) using a Multidrop Combi (Thermo Scientific, Waltham, MA) dispenser. The assay plates were incubated at 37 C and 5% CO2 for 5hr, and then 23nL of compounds dissolved in DMSO and positive control were transferred using a Pintool station (Wako, San Diego, CA). The assay plates were incubated at 37C and 5% CO2 for 17hr. For cytotoxicity read, after 16hr incubation at 37C, 1uL CellTiter-Fluor reagent (Promega Corporation, Madison, WI) was added to each well of the assay plates using Flying Reagent Dispenser (FRD, Aurora Discovery, San Diego, CA). After 1hr incubation at 37C and 5% CO2, the fluorescence signal was quantified using a ViewLux plate reader (PerkinElmer, Shelton, CT).
For CC(=O)Nc1ccccc1O, the Potency was “inactive”.
For CCCCCCCCCCCCCCCCCCCl, the activity change, negative = cytotoxicity was -4.93% [at 8.39 µM] (inactive).
With S=c1[nH][nH]c(=S)s1 the Potency was “inactive”.
For CCC(=O)O[C@@H]1C[C@H]2CC[C@]1(C)C2(C)C, the Potency was “inactive”.
With Cc1ccc2ccccc2c1[N+](=O)[O-] the Potency was “inactive”.
In the case of C[C@H]1C[C@H]2[C@@H]3CCC4=CC(=O)C=C[C@]4(C)[C@@]3(F)[C@@H](O)C[C@]2(C)[C@@]1(O)C(=O)COP(=O)(O)O, the Potency is reported as “inactive”.
With CCC1=C(C)CN(C(=O)NCCc2ccc(S(=O)(=O)NC(=O)NC3CCC(C)CC3)cc2)C1=O (stereo not given) the Potency was “inactive”.
For CCOc1ccccc1O, the Potency was “inactive”.
In the case of O=Cc1ccc([N+](=O)[O-])cc1, the Potency is reported as “inactive”.
For O=C(O)CCc1nc2ccccc2[nH]1, the Potency was “inactive”.
In the case of O=C(OC1C[C@H]2CC[C@@H](C1)[N+]21CCCC1)C(O)(c1ccccc1)c1ccccc1 (stereo not given in full), the Potency is reported as “inactive”.
In the case of CCC(C)CCCC(C)(C)O (stereo not given), the Potency is reported as “inactive”.
For Cc1nc(C)c(C)nc1C, the Potency was “inactive”.
With CC(CC(C#N)(c1ccccc1)C(C)C)N(C)C (stereo not given) the Potency was “inactive”.
In the case of CCc1ccc(C(=O)C(C)CN2CCCCC2)cc1 (stereo not given), the Potency is reported as “inactive”.
In the case of NCCOCCOCCN, the Potency is reported as “inactive”.
For O=C(O)c1ccc2cc(O)ccc2c1, the Potency was “inactive”.
In the case of O=C(Cl)c1cc(Cl)cc(Cl)c1, the Potency is reported as “inactive”.
For OCC(O)c1ccccc1 (stereo not given), the Potency was “inactive”.
With CCCCOC(=O)CC#N the Potency was “inactive”.
In the case of COc1ccc(C(=O)Nc2ccccc2)cc1[N+](=O)[O-], the Potency is reported as “inactive”.
In the case of O=C(O)c1ccccc1[N+](=O)[O-], the Potency is reported as “inactive”.
For CC(Cc1ccccc1)(NC(=O)CN)c1ccccc1 (stereo not given), the Potency was “inactive”.
In the case of O=C(O)CNc1ccccc1, the Potency is reported as “inactive”.
With O=C1c2ccccc2C(=O)C1c1ccc2ccccc2n1 the Potency was 9.59 µM (active).
For NC(=O)c1ccccc1C(N)=O, the Potency was “inactive”.
With Clc1nc2ccccc2nc1Cl the Potency was “inactive”.
For NC(=O)c1ccccc1, the Potency was “inactive”.
In the case of CCCOC(C)=O, the Potency is reported as “inactive”.
For C/C(=C(\CCO)SS/C(CCO)=C(\C)N(C=O)Cc1cnc(C)nc1N)N(C=O)Cc1cnc(C)nc1N, the Potency was “inactive”.
In the case of C1=COCCC1, the Potency is reported as “inactive”.
With O=C(O)COCC(=O)O the Potency was “inactive”.
With O=C(NC1CCN(CCc2c[nH]c3ccccc23)CC1)c1ccccc1 the Potency was “inactive”.
For O=C(c1ccco1)N1CCNCC1, the Potency was “inactive”.
For C/C(=C\C(C)CC(C)CC(C)C)C1CC(=O)OC1=O (stereo not given), the Potency was “inactive”.
With CC1(C)CC(O)CC(C)(C)N1[O] the Potency was “inactive”.
In the case of Nc1nc(Cl)nc2c1ncn2[C@H]1C[C@H](O)[C@@H](CO)O1, the Potency is reported as “inactive”.
With CO[C@@H]1[C@@H](O[C@@H]2O[C@H](C)[C@@H](O[C@H]3C[C@@](C)(O)[C@@H](O)[C@H](C)O3)[C@H](N(C)C)[C@H]2O)[C@@H](CC=O)C[C@@H](C)[C@@H](O[C@@H]2CC[C@H](N(C)C)[C@@H](C)O2)/C=C/C=C/C[C@@H](C)OC(=O)C[C@H]1OC(C)=O the Potency was “inactive”.
In the case of O=c1[nH]nc(-c2ccc([N+](=O)[O-])o2)o1, the Potency is reported as 61.1 µM (active).
For O=C(O)c1ccc(O)c(O)c1, the Potency was “inactive”.
